Screening results as filed in PubChem.
ALDH1A1 inh = qHTS Assay for Inhibitors of Aldehyde Dehydrogenase 1 (ALDH1A1); hit rate 7.3% among 220,000; AID 1030, 2008; Potency, µM (highest dose often 75.3 µM), actives largely listed as inhibitors; Aldehyde dehydrogenase 1A1 (Homo sapiens), P00352; Purified ALDH1A1, NADH fluorescence, propionaldehyde substrate; active means well fitted inhibition curve with a large enough effect, not every such curve was filed as active; inconclusive means small, poorly fitted or top-dose-only effect, or another doubt; inactive means no such curve, though single readings can be large or run the other way
RGS12 GoLoco inh = qHTS Assay for Inhibitors of RGS12 GoLoco Motif Activity (Red Fluorophore). Gai1:RGS12 GoLoco peptide FP, rhodamine, 10 min. Potency, µM (top dose mostly 61.6 µM), hits mostly inhibitors. hit rate 0.44% among 230,000; active means well fitted inhibition curve with a large enough effect, not every such curve was filed as active; inactive means no such curve, though single readings can be large or run the other way; further: nearly all actives have a fitted effect of over 30% in size
Target sequence (P63096 whole entry, looked up): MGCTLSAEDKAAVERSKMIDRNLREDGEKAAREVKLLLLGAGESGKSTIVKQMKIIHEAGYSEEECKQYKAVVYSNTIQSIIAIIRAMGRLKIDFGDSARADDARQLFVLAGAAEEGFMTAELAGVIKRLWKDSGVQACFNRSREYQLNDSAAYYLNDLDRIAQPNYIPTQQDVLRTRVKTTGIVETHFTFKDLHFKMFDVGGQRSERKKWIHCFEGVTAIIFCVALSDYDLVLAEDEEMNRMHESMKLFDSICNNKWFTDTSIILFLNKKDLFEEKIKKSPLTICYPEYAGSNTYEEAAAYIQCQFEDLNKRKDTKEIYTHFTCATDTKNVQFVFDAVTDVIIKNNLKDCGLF
Sfp inh = qHTS Assay for Inhibitors of Bacillus subtilis Sfp phosphopantetheinyl transferase (PPTase); 4'-phosphopantetheinyl transferase ffp (Bacillus subtilis), Q9F4F7; Biochemical Sfp PPTase activity, qHTS; Potency, µM, hits mostly inhibitors; hit rate 3.5% among 310,000;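 further: the enzyme is Sfp with the accession as filed and its product quenches rhodamine fluorescence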
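Reaction rates are the 30-min fluorescence difference (ex 525, em 598 nm) in wells containing 15 nM Sfp, 5 uM rhodamine-CoA and 12.5 uM BHQ-2-YbbR at pH 7.6 with 10 mM MgCl2.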
JMJD2E inh = qHTS Assay for Inhibitors of Human Jumonji Domain Containing 2E (JMJD2E) | JMJD2E catalytic domain, FDH-coupled NADH fluorescence (FDH is formaldehyde dehydrogenase) | Potency, µM (top dose mostly 57.1 µM), usual class: inhibitors | hit rate 1.6% among 230,000 | AID 2147, 2009; active means well fitted inhibition curve with a large enough effect, not every such curve was filed as active; inconclusive means small, poorly fitted or top-dose-only effect, or another doubt; inactive means no such curve, though single readings can be large or run the other way; further: nearly all actives have a fitted effect of over 50% in size
FBPA coupling cs = qHTS Assay for Inhibitors of Fructose-1,6-bisphosphate Aldolase from Giardia Lamblia: Coupling assay counterscreen | coupling enzyme system counterscreen, AmpLite Red fluorescence | hit rate 0.67% among 290,000 | activity change, negative = inhibition, % at 58.2 µM, hits read low | AID 2472, 2010; in the data active means activity change below about -30%
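Counterscreen of the coupled detection system alone, without aldolase: glyceraldehyde-3-phosphate coupling enzymes plus AmpLite Red readout. Compounds at 57.5 uM final, 10 min RT preincubation, 20 min RT reaction, fluorescence 525/598 nm.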
NPSR antag = qHTS Assay for Antagonists of the Neuropeptide S Receptor: cAMP Signal Transduction; Q6W5P4; CHO-NPSR cells, cAMP TR-FRET, antagonist mode; Potency, µM (top dose mostly 38.3 µM), hits mostly inhibitors; hit rate 1% among 220,000; further: nearly all actives have a fitted effect of over 50% in size
Target sequence (Q6W5P4 whole entry, looked up): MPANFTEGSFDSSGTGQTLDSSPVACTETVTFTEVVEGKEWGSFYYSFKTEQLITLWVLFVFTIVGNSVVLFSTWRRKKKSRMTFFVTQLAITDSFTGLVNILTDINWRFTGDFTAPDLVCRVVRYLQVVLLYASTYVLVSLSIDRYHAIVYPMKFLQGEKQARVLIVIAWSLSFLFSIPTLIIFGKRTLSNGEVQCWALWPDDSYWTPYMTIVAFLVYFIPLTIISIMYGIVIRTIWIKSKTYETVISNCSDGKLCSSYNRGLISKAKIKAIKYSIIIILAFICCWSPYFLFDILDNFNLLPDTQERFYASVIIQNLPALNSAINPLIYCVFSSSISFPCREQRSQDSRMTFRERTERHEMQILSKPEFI
Large screens that a line does not name were inactive; ! = repeats disagree. Most compounds without a hit are left out; they make up all but 8.5% or so of the library. Unless noted, the call rests on the fitted dose curve; in most records, active means well fitted curve in the direction sought with a large enough effect; inconclusive means small, poorly fitted or top-dose-only effect, or another doubt; inactive means no such curve, though single readings can be large; an effect the other way counts as inactive or inconclusive.

C=CCOc1ccc(/C=N/Nc2ccccn2)cc1OC	Sfp inh inconclusive, JMJD2E inh inconclusive
Cc1cc(C)nc(SC/C=C/c2ccccc2)n1	Sfp inh 89µM (no result: ALDH1A1 inh, RGS12 GoLoco inh, JMJD2E inh, NPSR antag)
CC(=O)Nc1ccc(S(=O)(=O)Nc2ccc(S(=O)(=O)N3CCCCCC3)cc2)cc1	ALDH1A1 inh 3.98µM
O=c1cc2oc3cc(O)c(O)cc3c(-c3ccccc3[N+](=O)[O-])c-2cc1O	Sfp inh 35.5µM (no result: ALDH1A1 inh, RGS12 GoLoco inh, JMJD2E inh, NPSR antag)
Cc1ccc(C(=O)Nc2cccc(C(=O)N3CCOCC3)c2)cc1Cl	none (no result: ALDH1A1 inh, RGS12 GoLoco inh, JMJD2E inh, NPSR antag)
CS(C)(=O)=O	JMJD2E inh inconclusive (no result: NPSR antag)
Cc1c(-n2c(SCC(=O)N(C)C3CCS(=O)(=O)C3)nc3ccccc3c2=O)c(=O)n(-c2ccccc2)n1C (stereo unspecified)	ALDH1A1 inh 25µM
Cn1cnnc1SCC(=O)c1cc2ccccc2oc1=O	ALDH1A1 inh 10µM, JMJD2E inh inconclusive
O=C(O)CC(O)CC(O)/C=C/c1c(C2CC2)nc2ccccc2c1-c1ccc(F)cc1 (stereo unspecified)	none (no result: ALDH1A1 inh, JMJD2E inh, FBPA coupling cs, NPSR antag)
O=[N+]([O-])c1ccccc1NC(=S)N/N=C/c1ccc(O)c(O)c1	JMJD2E inh 25.1µM
CCC(c1nnc(SCC(=O)NCCc2ccc(Cl)cc2Cl)o1)N(C)C (stereo unspecified)	ALDH1A1 inh 16µM, Sfp inh inconclusive
O=C(CN(CCc1ccccc1)S(=O)(=O)c1ccc(Br)cc1)N/N=C/c1ccccc1C(=O)O	ALDH1A1 inh inconclusive
O=C1C2C3C=CC(C3)C2C(=O)N1CCc1ccccc1 (stereo unspecified)	ALDH1A1 inh 11µM
CCOC(=O)c1[nH]c(C)c(C(=O)OCCOc2cccc(C)c2)c1C	none
Cc1cc(C(=O)NC(CC(C)C)C(=O)O)cc(C)c1[N+](=O)[O-] (stereo unspecified)	ALDH1A1 inh 7.08µM, JMJD2E inh inconclusive
O=S(=O)(c1ccccc1F)N(Cc1ccco1)Cc1nnc(-c2ccccc2Br)o1	ALDH1A1 inh 14µM
CCOC(=O)C1=C(O)/C(=C\c2ccc(CNC(=O)C(=O)Nc3ccccc3)o2)N=C1C	ALDH1A1 inh 11µM, Sfp inh 32µM
O=C1CC(c2ccco2)CC(O)=C1C=Nc1cc(Cl)ccc1O (stereo unspecified)	ALDH1A1 inh inconclusive, JMJD2E inh 28.2µM
CC1(C)C(=O)CC[C@@]2(C)C1CC(O)[C@@]1(C)C3=CC(=O)OC(c4ccoc4)[C@]3(C)CCC21 (stereo partly specified)	none (no result: NPSR antag)
CCCC(=O)Nc1sc(C(=O)OC)c(C)c1C(N)=O	Sfp inh 28µM (no result: RGS12 GoLoco inh)
CCCn1c2c(c(O)c(C(=O)NC)c1=O)CCCC2	none
CCOC(=O)/C(=N\Nc1ccc(Cl)cc1)Sc1nnc(-c2ccc(OC)cc2)n1C	ALDH1A1 inh inconclusive
C[C@@H](/C=C/c1ccc2ccccc2c1)C1COC(=O)C[C@H]1O (stereo partly specified)	none (no result: ALDH1A1 inh, RGS12 GoLoco inh, JMJD2E inh, NPSR antag)
COc1cc(/C=C2\CCCc3c2nc2ccccc2c3C(=O)O)cc(Br)c1O	none (no result: ALDH1A1 inh, RGS12 GoLoco inh, JMJD2E inh, NPSR antag)
c1nnn(C23CC4CC(CC(C4)C2)C3)n1	none
Cc1ccc(S(=O)OCC(=O)Nc2cc(Cl)ccc2N2CCOCC2)cc1 (stereo unspecified)	ALDH1A1 inh inconclusive
Cc1nnc(SC(C)C(=O)N2CCc3ccccc32)s1 (stereo unspecified)	none
CN(C)/C=N/c1sc2c(c1C#N)CCC2	ALDH1A1 inh 10µM, JMJD2E inh inconclusive
CCCCCCCCCCOC(=O)Cn1c(COc2ccccc2C)[n+](C)c2ccccc21	Sfp inh 44.7µM (no result: ALDH1A1 inh, RGS12 GoLoco inh, JMJD2E inh, NPSR antag)
O=c1c2ccccc2n2c(-c3cccc(Cl)c3)nnc2n1Cc1ccccc1	none
Cc1c(Br)c([N+](=O)[O-])nn1CC(=O)Nc1sc2c(c1C(=O)OC(C)C)CCCC2	none
CC(=O)OCc1nc2ccccc2s1	none
O=C(COC(=O)CNC(=O)c1sc2ccccc2c1Cl)Nc1cc(Cl)cc(Cl)c1	ALDH1A1 inh inconclusive
CCCCn1c(N)c(N(CC(C)C)C(=O)C2CC(=O)N(Cc3ccco3)C2)c(=O)[nH]c1=O (stereo unspecified)	none (no result: ALDH1A1 inh, RGS12 GoLoco inh, JMJD2E inh, FBPA coupling cs, NPSR antag)
Cc1ccc2nc(N(CCCN(C)C)C(=O)c3ccc4c(c3)CCCC4)sc2c1	Sfp inh inconclusive
COc1ccc(C(=O)CCS(=O)(=O)c2ccc(C)cc2)cc1OC	none (no result: ALDH1A1 inh, RGS12 GoLoco inh, JMJD2E inh, NPSR antag)
CCOC(=O)C1(Cc2ccccc2)CCN(Cc2ccc3cc(NC(C)=O)ccc3n2)CC1	JMJD2E inh inconclusive
CC(O)CN1C(=O)C(CC(=O)Nc2ccc(Cl)cc2)SC1=Nc1ccccc1 (stereo unspecified)	ALDH1A1 inh 22µM
CCN(CC)S(=O)(=O)c1ccc(N2CCCC2)c(NC(=O)Cc2cc(OC)c(OC)c(OC)c2)c1	none (no result: ALDH1A1 inh, RGS12 GoLoco inh, JMJD2E inh, NPSR antag)
CCOC(=O)C1=C(C)NC(=S)NC1c1ccc(OC(=O)c2ccco2)cc1 (stereo unspecified)	ALDH1A1 inh 2.2µM
CN(CC1COc2ccccc2O1)C(=O)c1ccc(N(C)C)cc1 (stereo unspecified)	ALDH1A1 inh 5.62µM
Cc1ccc(/C(O)=C2/C(=O)C(=O)N(Cc3cccnc3)C2c2ccccn2)cc1 (stereo unspecified)	NPSR antag inconclusive
C/C(=N/NC(=O)CNC(=O)c1ccccn1)c1ccc([N+](=O)[O-])cc1	ALDH1A1 inh inconclusive, Sfp inh inconclusive
CC(=O)Oc1cc2c3c(c1)/C(=C1/SC(=S)NC1=O)C(=O)N3C(C)(C)C=C2C	Sfp inh 35µM, NPSR antag inconclusive (no result: ALDH1A1 inh)
Cc1nc2ccccc2c(=O)n1/N=C/c1ccc(N(C)C)cc1	ALDH1A1 inh 15.8µM
COc1ccccc1C1C2=C(CC(C)(C)CC2=O)Nc2nnnn21 (stereo unspecified)	ALDH1A1 inh 25µM
O=C(c1sc2ccccc2c1Cl)N1CCN(c2ncccn2)CC1	ALDH1A1 inh 13µM
Cc1ccc(-n2c(-c3ccncc3)n[nH]c2=S)cc1C	ALDH1A1 inh inconclusive, Sfp inh 44.7µM
COc1ccc(/C=N\NC(=O)CNC(=O)C(c2ccccc2)c2ccccc2)cc1[N+](=O)[O-]	ALDH1A1 inh 11.2µM
